Laboratory results from PubChem BioAssay AID492952 (Southern Research Specialized Biocontainment Screening …, 2010).
Screen size: about 2,300 compounds; about 1,500 (65%) were called active. No rule for the calls is given here. So high a share suggests a set chosen from earlier hits. The list shows a part of the results. Measured potencies and affinities stand elsewhere.

Assay: replicating M. tuberculosis growth inhibition, dose response, non-replicating M. tuberculosis project, H37Rv (AID 492952);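 also: Mycobacterium tuberculosis grown in culture; growth inhibition read after a week of incubation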
Details: series mostly up to 50 µM

SMILES | outcome
O=C(O)c1ccc(-n2nc(C(F)(F)F)c3c2CCCC3)cc1 | inactive
CCc1cc2c3c(c1)C(C)CC(C)(C)N3C(=O)/C2=C1\SC(=O)NC1=O (stereo unspecified) | inactive
COc1cccc(-c2nc(C=O)cs2)c1 | inactive
Cc1ccnc(-n2c(C)cc(/C=C3\C(=O)NC(=S)N(C)C3=O)c2C)c1 | inactive
Cc1cc(C=C2C(=O)N(C)C(=S)N(C)C2=O)c(C)n1-c1cccnc1 | inactive
CCCCCCCC(=O)NNC(=O)c1ccc(F)cc1 | inactive
Cc1ccc(S(=O)(=O)CCC(=O)Nc2nc(-c3ccncc3)cs2)cc1 | inactive
CCCCOc1ccc(NC(=O)CN2CCN(Cc3ccccc3)CC2)cc1 | inactive
O=C(NN=C1C2CC3CC1CC(Cl)(C3)C2)c1cccs1 | inactive
Cc1ccc(NC(=O)C2COc3ccccc3O2)nc1 (stereo unspecified) | inactive
CCC(=O)N/N=C/c1ccc(-c2ccc(Cl)cc2)o1 | inactive
Cc1cccc(C)c1N1C(=O)CC(N2CCSCC2)C1=O (stereo unspecified) | inactive
CCCCCCCC(=O)N/N=C(/C)c1c(O)cc(C)oc1=O | inactive
Cc1cc(CN(C)C)c(O)c(C2(C)CCCCC2)c1 | inactive
COc1ccccc1C(c1nnnn1Cc1ccccc1)N1CCC(C(N)=O)CC1 (stereo unspecified) | inactive
O=C(N/N=C/c1ccc[nH]1)c1ccc2c(c1)OCO2 | inactive
O=C(NCc1cccs1)c1ccc(Br)o1 | inactive
O=C(CC1CC2CCC1C2)NCc1cccs1 (stereo unspecified) | inactive
CC(C)c1cc(C(=O)N/N=C/C=C/c2ccccc2)n[nH]1 | inactive
Cc1cc(C(=O)N/N=C/c2cccc(Cl)c2Cl)no1 | inactive
CC1(CCc2ccc3c(c2)OCO3)NC(=O)c2ccccc2N1 (stereo unspecified) | inactive

SMILES | outcome
O=C(N/N=C/c1cc(Br)cc(Cl)c1O)c1ccc2c(c1)OCO2 | inactive
CC1=CC(=O)NP(=O)(Oc2ccc3ccccc3c2)N1 (stereo unspecified) | inactive
CC(=O)c1c(C)n(C)c2ccc(OC(=O)c3ccco3)cc12 | inactive
Cc1cc2cc(CNC(=O)COc3ccccc3)ccc2n1C | inactive
CCN(CC)CCNC(=O)c1[nH]c2ccc(OCc3ccccc3)cc2c1C | inactive
CCOc1ccc(-c2ccc(SCC)nn2)cc1 | inactive
Oc1ccccc1Nc1nc(NCC2CCCO2)c2ccccc2n1 (stereo unspecified) | inactive
CCCCCCC1CC(C)(C(=O)CNc2nncs2)OC1=O (stereo unspecified) | inactive
Cc1cc2nc(CSc3ccc(Cl)cc3)cc(=O)n2[nH]1 | inactive
O=C(c1nnc(-c2ccc(Cl)cc2)o1)C1CCCC1 | inactive
Cc1cc(C)c2sc(NC(=O)C3=COCCO3)nc2c1 | inactive
CN(C)Cc1ccccc1Sc1ccccc1Br | inactive
C(#CCN1CCOCC1)COCc1ccccc1 | inactive
CNC(=O)c1[nH]cnc1C(=O)Nc1ccc(Cl)cc1 | inactive
COc1ccc(/C(=N/O)C(C)(C)NO)cc1 | inactive
CC1COC(=O)C(NNc2ccc(Cl)c(Cl)c2)=N1 (stereo unspecified) | inactive
O=C(NC(=S)NCCc1ccccc1)c1ccccc1 | inactive
CCOC(=O)C1CCCN(Cc2ccc(OCc3ccccc3)cc2)C1 (stereo unspecified) | inactive
CC(C)c1ccc(N2C(=O)CC(Sc3ncn[nH]3)C2=O)cc1 (stereo unspecified) | inactive
CC1=NN(C(=O)c2csc(C)c2)C(O)(C(F)(F)F)C1 (stereo unspecified) | inactive
CC1=NN(C(=O)c2csc(C(C)C)c2)C(O)(C(F)(F)F)C1 (stereo unspecified) | inactive

SMILES | outcome
O=C(COC(=O)c1ccc(Br)o1)Nc1ncc([N+](=O)[O-])s1 | inactive
Nc1cccn2c(-c3ccc(Cl)cc3)cnc12 | inactive
CC1CC(C)CN(CCOCCSc2ccc(Cl)cc2)C1 (stereo unspecified) | inactive
Clc1ccc(CN2C3=NCCCN3c3ccccc32)cc1 | inactive
COc1ccc(C(=O)CCS(=O)(=O)c2ccc(C)cc2)cc1OC | inactive
O=C1CC(=O)CC(c2ccccc2)C1 | inactive
CCN1CCC(=NNC(=O)c2ccco2)CC1 | inactive
O=C(NCc1nnc(SC/C=C/c2ccccc2)o1)c1ccco1 | inactive
Cc1occc1C(=O)N/N=C/C(Br)=C\c1ccccc1 | inactive
O=C(Nc1nnc(COc2ccc(Cl)cc2)s1)c1ccco1 | inactive
CC1=NN(C(=O)CCCc2ccccc2)C(O)(C(F)(F)F)C1 (stereo unspecified) | inactive
Cc1cc(C)cc(OC(=O)c2cccnc2)c1 | inactive
Cc1n[nH]c(C)c1CCNC(=O)C1CCC(=O)N(Cc2ccccc2F)C1 (stereo unspecified) | inactive
COc1ccc2c3c(cccc13)OCC2=O | inactive
O=C1/C(=C/c2cccs2)COc2ccccc21 | inactive
S=C1NC2(CCCC2)N=C1c1ccccc1 | inactive
CCOC(=O)Nc1cccc(OCC(=O)Nc2ccc(OC)cc2OC)c1 | inactive
CCOc1ccc(C(=O)N/N=C(/C)C2C(=O)c3ccccc3C2=O)cc1 | inactive
NC(=O)COc1ccc2cc(-c3ccc(F)cc3)c(=O)oc2c1 | inactive
CCOc1c(OC(C)=O)ccc(/C=C2\N=C(SCC)SC2=O)c1[N+](=O)[O-] | inactive
COc1ccc(-c2nnc(SCC(C)C)o2)cc1 | inactive

SMILES | outcome
Cc1ccc(CSc2nnc(-c3cccnc3)o2)cc1 | inactive
Brc1ccc(CSc2nnc(-c3ccco3)o2)cc1 | inactive
O=[N+]([O-])c1ccc(CSc2nnc(-c3cccnc3)o2)cc1 | inactive
O=C1CC(N2CCC(C(=O)N3CCCCC3)CC2)C(=O)N1 (stereo unspecified) | inactive
C#CCSc1nnc(-c2ccc(O)cc2)o1 | inactive
CC(C)c1ccc(OCC(=O)NCc2ccccc2)cc1 | inactive
Cc1cc(Br)ccc1OCCCCN1CCCCC1 | inactive
O=C(NCc1ccc(F)cc1)c1cnccn1 | inactive
COc1ccc(Cc2nnc(-c3ccccc3)o2)cc1 | inactive
O=C(c1ccc(-c2ccc([N+](=O)[O-])cc2)o1)N1CCN(S(=O)(=O)c2cccs2)CC1 | inactive
Cc1ccc2[nH]c3c(c2c1)CCCC3NCCO (stereo unspecified) | inactive
COCCCn1c(=NC(=O)c2ccccc2)c(C#N)cc2c(=O)n3cccc(C)c3nc21 | inactive
Cc1cc(Cl)ccc1NNC(=O)c1c(C)noc1C | inactive
CCOC(=O)c1ccsc1NC(=O)CCS(=O)(=O)c1ccccc1 | inactive
CCOC(=O)c1sc(NC(=O)CCN2CCOCC2)c(C(=O)OCC)c1C | inactive
Cc1ccc(Sc2ncccc2N)cc1 | inactive
CC1(C)CC(=O)C=C(Nc2ccccc2N)C1 | inactive
Nc1ccc(Nc2ccccc2)cc1 | inactive
